esBAF inh: blocks esBAF chromatin remodeling in mouse ES cells | Bmi1-luciferase knock-in reporter, 24 h; 100% = twice the neutral-well signal | reporter increase, % at 12.5 µM | actives 2% (n = 350,000) | AID 602393; in the data active = activation above about 40%; inconclusive = no clear call, values can overlap the other calls;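 also: 0% = median of the plate's neutral control wells and 100% = double that signal; a rise in the Bmi1 reporter signal indicates esBAF inhibition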
HSF1 inh: HSF1 inhibition; NIH3T3-HGL HSE-luciferase, MG132-induced, luminescence 8 h; hits give low values; activity change, negative = inhibition, % at 7.5 µM (by protocol); actives 0.77% (n = 300,000);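 active = more than half of replicate wells show activity change below -50%, luminescence cut by over half; inconclusive = some wells, but at most half, below -50%; inactive = no replicate well below -50%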;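 also: luciferase reports HSF-1 transcriptional activity via heat shock element; 0% = median of DMSO wells and -100% = zero luminescence signal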
HSF1 activator: increases HSF-1 driven luciferase reporter signal; NIH3T3-HGL HSF-1 luciferase reporter, MG132, 8 h; 100% = twice DMSO control signal; activation, % at 9 µM; actives 1.7% (n = 300,000); AID 504408;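 active = mean replicate activation of at least 50% with a set share of replicates each reaching 50%; inconclusive = only one of those two conditions met; inactive = mean below 50% and too few replicates reaching it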;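 also: 0% = median of the neutral control wells and 100% = twice that signal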
MITF TRPM1 HTS: MITF TRPM1 promoter activation in melanoma cells | actives 0.75% (n = 300,000) | AID 588334 | activation, % at 12.5 µM | SK-MEL-5 TRPM1-promoter luciferase, 24 h; % of positive control, neutral wells = 0;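 active = mean activation of at least 80% with every replicate also reaching 80%; inconclusive = mean reaches 80% but some replicate falls short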;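 also: 0% = neutral control wells and 100% = parthenolide positive control wells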
SMARCA2 activ: increases SMARCA2 function in MMTV reporter cells; actives 1% (n = 370,000); activation, % at 9.1 µM; MG213 cells, MMTV-luciferase reporter, dexamethasone, overnight; in the data active = activation above about 7.8%;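 also: 0% = vehicle wells and 100% = reference activator wells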
Wnt act: activators of Wnt/beta-catenin signaling. activation, % at 9.35 µM. Wnt/beta-catenin reporter cell assay, activator, plate reader. actives 1.2% (n = 300,000). AID 743398; in the data active = activation above about 30%, passing the limit was not always enough; inconclusive = no clear call, values can overlap the other calls;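 also: 0% = neutral control wells and 100% = positive control wells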
esBAF Ring1 qPCR: esBAF inhibition confirmed by Ring1 de-repression; AID 743176; fold change at 33 µM; 550 tested, under 10 active; mouse ESC E14, Ring1 mRNA RT-qPCR fold change; shares compounds with esBAF inh;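 active = Ring1 gene expression raised more than 2-fold over untreated cells in both replicates at either tested dose; inconclusive = only one replicate above 2-fold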;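 also: Ring1 transcript normalised to actin housekeeping signal by TaqMan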
esBAF Fgf4 qPCR: esBAF inhibition confirmed by Fgf4 repression; Fgf4 expression fold change at 33 µM; mouse ESC E14, Fgf4 mRNA qPCR fold change; hits give low values; shares compounds with esBAF inh; actives 4% (n = 550);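 active = Fgf4 expression under 0.8 fold of control in both repeat measurements at one or both tested doses; inconclusive = under 0.8 fold in just a single repeat measurement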;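 also: Fgf4 transcript normalised to actin in duplex TaqMan qPCR; cells exposed to compound for 24 h before lysis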
esBAF Bmi1 qPCR: esBAF inhibition confirmed by Bmi1 de-repression. mouse ESE14 ES cells, Bmi1 mRNA qPCR fold; hits give high values. AID 743180. fold change at 33 µM. 550 tested, under 10 active. shares compounds with esBAF inh;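 active = Bmi1 expression fold change above 6 at either tested concentration, seen in replicate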;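 also: higher fold means more Bmi1 de-repression and stronger esBAF inhibition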
A549 tox SP: cytotoxicity in A549 cells. cell viability change % (negative = cytotoxic), % at 25 µM, hits read low. AID 743188. 550 tested, under 10 active. shares compounds with esBAF inh. plate reader; call rule not given here
HepG2 cytotox SP: HepG2 cell cytotoxicity at single point; shares compounds with esBAF inh; plate reader; hits give low values; activity change, negative = inhibition, % at 25 µM; actives 4% (n = 550); in the data active = activity change below about -50%
HEK293 tox SP: kills or reduces viability of HEK293 cells; shares compounds with esBAF inh; HEK293 cytotoxicity, plate reader; activity change, negative = inhibition, % at 25 µM, hits read low; actives 3% (n = 550); AID 743190; in the data active = activity change below about -38%, passing the limit was not always enough
The depositor's hits bear a star; ? = inconclusive; . = no result given. Hits are enriched below; roughly 4.3% of the tested compounds scored in any of these assays.

SMILES	esBAF inh	HSF1 inh	HSF1 activator	MITF TRPM1 HTS	SMARCA2 activ	Wnt act	esBAF Ring1 qPCR	esBAF Fgf4 qPCR	esBAF Bmi1 qPCR	A549 tox SP	HepG2 cytotox SP	HEK293 tox SP
O=c1c2c3c(sc2nc2n1CCCC2)CCC3	2.7	-11.2	-28.7	2.6	1.0	.	.	.	.	.	.	.
CSc1ncccc1C(=O)OCC(=O)c1ccccc1	21.3	17.0	11.8	17.8	-3.2	1.3	.	.	.	.	.	.
COc1nc(NC(C)C)nc(N(C#N)CN2C(=O)c3ccccc3S2(=O)=O)n1	-0.4	7.7	10.4	-10.8	-0.4	23.5	.	.	.	.	.	.
Cc1ccc2c(COC(=O)C34CC5CC(CC(C5)C3)C4)cc(=O)oc2c1	95.8*	12.2	25.7	102.9*	-1.2	.	1.3	0.883	1.49	0.2	-18.2	-4.8
Oc1ccc(O)cc1	.	3.9	-4.6	.	.	.	.	.	.	.	.	.
CC(=O)C(C)Oc1ccc2c3c(c(=O)oc2c1)CCCC3 (stereo unspecified)	31.2	1.8	16.4	.	2.0	.	.	.	.	.	.	.
Cc1ccc(Cl)c2c(N=Nc3ccccc3)c(O)[nH]c12	57.6*	8.4	13.1	35.4	2.3	14.2	1.49	0.98	1.56	3.5	24.3	-9.1
CC(C)CN1C(=O)c2ccc(C(=O)Nc3nccs3)cc2C1=O	62.8*	18.5	27.4	33.8	1.0	.	0.948	0.98	1.43	-14.1	-34.3	-18.7
COc1ccc(-n2nc3ccccc3n2)cc1	27.2	-39.3	-53.9	24.7	0.2	16.2	.	.	.	.	.	.
Cn1c(SCC(=O)O)nc2ccccc2c1=O	2.7	-1.6	-7.7	-1.6	-0.5	-1.4	.	.	.	.	.	.
CC(C)c1cn(CC[C@@H]2CC[C@@H](NC(=O)C3CC3)[C@@H](CO)O2)nn1	-6.9	.	.	.	.	.	.	.	.	.	.	.
CSc1ccccc1NC(=O)c1ccc(N2CCCC2=O)cc1	73.3*	.	.	58.1	4.8	24.0	1.17	0.824	1.28	-2.8	-15.2	5.5
C(=N\N1CCN(c2ccccc2)CC1)/c1ccccc1	62.9*	15.7	22.2	90.7*	3.2	-1.9	0.994	0.998	1.49	-0.8	10.2	-0.4
CN(C)c1ccc(N=Nc2ccccc2C(=O)OCC(=O)Nc2ccccc2C(F)(F)F)cc1	53.5*	-5.6	-6.4	5.5	-0.1	3.7	1.19	1.01	1.75	-14.5	0.9	-16.9
CC(C)NC(=O)N(C)C[C@@H]1Oc2ccc(NC(=O)c3ccncc3)cc2CC(=O)N([C@@H](C)CO)C[C@H]1C	3.2	.	.	.	.	.	.	.	.	.	.	.
CCOC(=O)c1ccc(CNC(=O)C2CCC(=O)N(Cc3cccc(OC)c3)C2)o1 (stereo unspecified)	5.9	-3.2	-5.4	1.3	-1.9	6.3	.	.	.	.	.	.
Fc1ccccc1N1CCN(Cc2nc(-c3ccccc3)no2)CC1	-3.0	-2.6	-13.1	2.0	-1.6	-0.2	.	.	.	.	.	.
COc1cc(Cl)c(C)cc1NC(=O)c1cccc(OC)c1OC	57.4*	30.4	32.5	58.7	5.8	12.5	1.3	0.856	1.6	3.4	11.8	-11.8
C[C@@H]1CCCCO[C@H](CN(C)S(C)(=O)=O)[C@@H](C)CN([C@H](C)CO)C(=O)c2cc(NS(C)(=O)=O)ccc2O1	-0.5	.	.	.	.	.	.	.	.	.	.	.
CO[C@@H]1CC[C@@H]2CCN(C)C(=O)CC3(CCCCC3)CN(C)C(=O)c3cc(C#N)ccc3OC[C@H]1O2	4.0	.	.	.	.	.	.	.	.	.	.	.
C1=NN(c2ccccc2)C=NN1c1ccccc1	69.2*	.	.	68.4	6.1	-5.1	0.901	0.865	1.7	-4.7	-12.7	-59.9*
Cc1cc(C)c2nc(-c3ccccc3)ccc2c1	62.7*	.	.	.	4.0	14.0	0.928	?	1.58	-12.8	-17.3	-8.5
C[C@@H]1CN([C@@H](C)CO)C(=O)Cc2cc(NC(=O)Nc3ccc4c(c3)OCO4)ccc2O[C@H]1CN(C)S(=O)(=O)c1ccc(Cl)cc1	-3.4	.	.	.	.	.	.	.	.	.	.	.
Cc1cc(C(=O)Cn2cnc3ccccc3c2=O)c(C)n1C1CC1	64.7*	14.1	16.8	53.1	3.3	20.4	1.25	0.921	1.3	-1.5	-22.0	1.2
O=C(C[C@H]1C=C[C@H](NC(=O)c2ccccn2)[C@H](CO)O1)NCc1cccc(F)c1	-4.7	.	.	.	.	.	.	.	.	.	.	.
SMILES	esBAF inh	HSF1 inh	HSF1 activator	MITF TRPM1 HTS	SMARCA2 activ	Wnt act	esBAF Ring1 qPCR	esBAF Fgf4 qPCR	esBAF Bmi1 qPCR	A549 tox SP	HepG2 cytotox SP	HEK293 tox SP
CN(C)S(=O)(=O)c1ccc2c(c1)/C(=C/c1cc3c([nH]1)CCCC3)C(=O)N2	59.0*	.	.	69.0	0.7	34.5*	2.24*	1.06	7.72*	-17.3	21.9	-6.2
COc1ccc(OCc2cc(C(=O)NC(C)Cc3cnccn3)no2)c(Cl)c1 (stereo unspecified)	61.0*	15.4	22.1	64.9	1.1	-1.1	0.845	0.92	1.41	-6.8	-20.9	-1.6
CCOC(=O)Nc1ccc2c(c1)N(C(=O)CN(CC)CC)c1ccccc1CC2	-8.7	-17.9	-34.6	.	0.3	0.5	.	.	.	.	.	.
NC(=O)c1ccccc1-c1nc(-c2ccccc2)no1	74.4*	19.0	28.0	.	3.8	.	0.986	1.06	1.64	-7.5	-15.3	-7.2
COc1ccc(NC(=O)c2csc3c2CCCC3)cc1	68.9*	34.1	53.1*	57.5	.	24.3	0.942	0.974	1.46	-7.9	-50.6*	-21.3
CO[C@H]1CN(C)C(=O)c2ccc(NC(=O)C3CC3)cc2OC[C@H](C)N(Cc2cncnc2)C[C@@H]1C	0.8	.	.	.	.	.	.	.	.	.	.	.
Cc1ccc(S(=O)(=O)NCc2ccccc2)cc1C(=O)NC1CCC(C)CC1 (stereo unspecified)	74.1*	9.9	7.5	79.5	1.8	20.6	1.11	0.905	1.5	-11.7	-1.4	-9.5
CNc1cnc(-c2ccc(F)c(F)c2F)cn1	73.3*	.	.	.	4.8	-1.0	1.08	0.963	1.49	-8.5	-17.4	-21.9
CC(=O)c1ccc(NC(=O)C2CC(=O)N(Cc3ccccc3)C2)cc1 (stereo unspecified)	56.2*	9.2	10.6	59.9	4.6	.	1.35	0.956	1.5	-11.5	-18.8	-10.6
C[C@H]1CN([C@@H](C)CO)C(=O)c2cc(NS(=O)(=O)c3cn(C)cn3)ccc2O[C@H]1CN(C)Cc1ccccc1	1.5	.	.	.	.	.	.	.	.	.	.	.
